In PubChem BioAssay AID1159580 (chemical genetic matrix, 2015):
Among all 5,500 compounds or so, about 2,000 (36%) were called active. About 18% were inconclusive and are not listed. Cut-off read from the data, not from the text of the source: active = normalized growth mostly below about 0.91 (no sharp cut-off); inconclusive = no clear call, values can overlap the other calls; inactive = mostly above about 0.92. The list shows a part of the results.

Assay: chemical genetic growth profiling, strain panel (AID 1159580);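 note: tested at 20 µM; growth read once vehicle control cultures reached saturation at 30 °C; 1 = growth at the plate median or of vehicle wells; lower values mean less growth of the strain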
Conditions: growth OD

Measured: normalized growth

CC1CC[C@@]2(OC1)O[C@H]1CC3C4CC[C@@H]5C[C@@H](O)CC[C@]5(C)C4CC[C@]3(C)[C@H]1[C@@H]2C (some centres not stated)
inactive: S. cerevisiae deletion strains, locus YJR066W, strain TOR1, stronger effect = lower value 0.937 | S. cerevisiae deletion strains, locus YJR075W, strain HOC1, stronger effect = lower value 1.03 | S. cerevisiae deletion strains, locus YKL009W, strain mrt4, stronger effect = lower value 0.988 | S. cerevisiae deletion strains, locus YKL068W, stronger effect = lower value 0.985 | S. cerevisiae deletion strains, locus YKL085W, strain MDH1 (second series), stronger effect = lower value 0.969 | S. cerevisiae deletion strains, locus YKL085W, strain MDH1, stronger effect = lower value 0.969 | S. cerevisiae deletion strains, locus YKL160W, strain elf1, stronger effect = lower value 1.02 | S. cerevisiae deletion strains, locus YKL190W, strain CNB1, stronger effect = lower value 1.03 | S. cerevisiae deletion strains, locus YKR001C, strain vps1, stronger effect = lower value 1.01 | S. cerevisiae deletion strains, locus YKR026C, strain gcn3, stronger effect = lower value 1.03 | S. cerevisiae deletion strains, locus YLL026W, stronger effect = lower value 1.02 | S. cerevisiae deletion strains, locus YLL041C, strain sdh2, stronger effect = lower value 1.02 | S. cerevisiae deletion strains, locus YLR027C, strain aat2, stronger effect = lower value 1.05 | S. cerevisiae deletion strains, locus YLR039C, strain RIC1, stronger effect = lower value 1.09 | S. cerevisiae deletion strains, locus YLR058C, strain SHM2, stronger effect = lower value 1.04 | S. cerevisiae deletion strains, locus YLR102C, strain apc9, stronger effect = lower value 1.01 | S. cerevisiae deletion strains, locus YLR113W, strain HOG1, stronger effect = lower value 0.996 | S. cerevisiae deletion strains, locus YLR221C, strain rsa3, stronger effect = lower value 1.03 | S. cerevisiae deletion strains, locus YLR258W, strain gsy2, stronger effect = lower value 1.03 | S. cerevisiae deletion strains, locus YLR262C, strain YPT6 (second series), stronger effect = lower value 0.987 | S. cerevisiae deletion strains, locus YLR268W, strain sec22, stronger effect = lower value 1.02 | S. cerevisiae deletion strains, locus YLR320W, strain mms22, stronger effect = lower value 1.04 | S. cerevisiae deletion strains, locus YLR330W, strain CHS5, stronger effect = lower value 1.02 | S. cerevisiae deletion strains, locus YLR342W, strain FKS1 (second series), stronger effect = lower value 1.03 | S. cerevisiae deletion strains, locus YLR342W, strain FKS1, stronger effect = lower value 1.03 | S. cerevisiae deletion strains, locus YLR370C, strain arc18, stronger effect = lower value 1.02 | S. cerevisiae deletion strains, locus YLR371W, strain rom2, stronger effect = lower value 1.01 | S. cerevisiae deletion strains, locus YLR384C, strain iki3, stronger effect = lower value 1.01 | S. cerevisiae deletion strains, locus YLR418C, strain cdc73, stronger effect = lower value 1.04 | S. cerevisiae deletion strains, locus YML016C, strain PPZ1, stronger effect = lower value 1.02 | S. cerevisiae deletion strains, locus YML032C, strain rad52, stronger effect = lower value 1.01 | S. cerevisiae deletion strains, locus YML120C, strain ndi1, stronger effect = lower value 1.04 | S. cerevisiae deletion strains, locus YML124C, strain tub3, stronger effect = lower value 0.998 | S. cerevisiae deletion strains, locus YMR058W, strain fet3, stronger effect = lower value 1.02 | S. cerevisiae deletion strains, locus YMR078C, strain ctf18, stronger effect = lower value 0.998 | S. cerevisiae deletion strains, locus YMR125W, strain sto1, stronger effect = lower value 1.04 | S. cerevisiae deletion strains, locus YMR129W, stronger effect = lower value 1.01 | S. cerevisiae deletion strains, locus YMR205C, strain PFK2, stronger effect = lower value 1.02 | S. cerevisiae deletion strains, locus YMR223W, strain ubp8, stronger effect = lower value 1 | S. cerevisiae deletion strains, locus YMR231W, strain pep5, stronger effect = lower value 1.02 | S. cerevisiae deletion strains, locus YMR307W, strain GAS1, stronger effect = lower value 1.21 | S. cerevisiae deletion strains, locus YNL067W, strain RPL9B, stronger effect = lower value 1.03 | S. cerevisiae deletion strains, locus YNL071W, strain lat1, stronger effect = lower value 1.04 | S. cerevisiae deletion strains, locus YNL183C, strain NPR1, stronger effect = lower value 0.941 | S. cerevisiae deletion strains, locus YNL209W, strain ssb2, stronger effect = lower value 1.01 | S. cerevisiae deletion strains, locus YNL233W, strain BNI4, stronger effect = lower value 1.07 | S. cerevisiae deletion strains, locus YNL248C, strain rpa49, stronger effect = lower value 1.02 | S. cerevisiae deletion strains, locus YNL250W, strain rad50, stronger effect = lower value 1.05 | S. cerevisiae deletion strains, locus YNL271C, strain bni1, stronger effect = lower value 1 | S. cerevisiae deletion strains, locus YNL298W, strain CLA4, stronger effect = lower value 1.05 | S. cerevisiae deletion strains, locus YNL307C, strain MCK1, stronger effect = lower value 1 | S. cerevisiae deletion strains, locus YNL322C, strain KRE1 (second series), stronger effect = lower value 1.05 | S. cerevisiae deletion strains, locus YNL322C, strain KRE1, stronger effect = lower value 1.02 | S. cerevisiae deletion strains, locus YNR049C, strain mso1, stronger effect = lower value 1.02 | S. cerevisiae deletion strains, locus YNR052C, strain pop2, stronger effect = lower value 0.995 | S. cerevisiae deletion strains, locus YOL012C, strain htz1 1.12 | S. cerevisiae deletion strains, locus YOL147C, strain pex11, stronger effect = lower value 1.03 | S. cerevisiae deletion strains, locus YOR001W, strain rrp6, stronger effect = lower value 1.05 | S. cerevisiae deletion strains, locus YOR061W, strain CKA2, stronger effect = lower value 1.02 | S. cerevisiae deletion strains, locus YOR069W, strain VPS5, stronger effect = lower value 1.02 | S. cerevisiae deletion strains, locus YOR070C, strain gyp1, stronger effect = lower value 1.01 | S. cerevisiae deletion strains, locus YOR080W, strain dia2, stronger effect = lower value 1.02 | S. cerevisiae deletion strains, locus YOR083W, strain WHI5, stronger effect = lower value 1.02 | S. cerevisiae deletion strains, locus YOR106W, strain vam3, stronger effect = lower value 1.04 | S. cerevisiae deletion strains, locus YOR136W, strain idh2, stronger effect = lower value 1.01 | S. cerevisiae deletion strains, locus YOR144C, strain elg1, stronger effect = lower value 1 | S. cerevisiae deletion strains, locus YOR184W, strain ser1, stronger effect = lower value 1 | S. cerevisiae deletion strains, locus YOR231W, strain MKK1, stronger effect = lower value 0.99 | S. cerevisiae deletion strains, locus YOR265W, strain rbl2, stronger effect = lower value 1.01 | S. cerevisiae deletion strains, locus YOR270C, strain vph1, stronger effect = lower value 1.14 | S. cerevisiae deletion strains, locus YOR290C, strain snf2, stronger effect = lower value 1.1 | S. cerevisiae deletion strains, locus YOR316C, strain cot1, stronger effect = lower value 0.992 | S. cerevisiae deletion strains, locus YPL051W, strain arl3, stronger effect = lower value 1.02 | S. cerevisiae deletion strains, locus YPL078C, strain atp4, stronger effect = lower value 1.05 | S. cerevisiae deletion strains, locus YPL106C, strain sse1, stronger effect = lower value 1.02 | S. cerevisiae deletion strains, locus YPL240C, strain hsp82, stronger effect = lower value 1.02 | S. cerevisiae deletion strains, locus YPL241C, strain CIN2, stronger effect = lower value 1.03 | S. cerevisiae deletion strains, locus YPL256C, strain CLN2, stronger effect = lower value 0.984 | S. cerevisiae deletion strains, locus YPR119W, strain clb2, stronger effect = lower value 1.01 | S. cerevisiae deletion strains, locus YPR141C, strain kar3, stronger effect = lower value 1 | S. cerevisiae deletion strains, locus YPR163C, strain tif3, stronger effect = lower value 1.01 | S. cerevisiae deletion strains, locus YPR167C, strain met16, stronger effect = lower value 1.02 | S. cerevisiae deletion strains, strain wtn01, stronger effect = lower value 1.01 | S. cerevisiae strains, strain wild type, stronger effect = lower value 1.05
active: S. cerevisiae deletion strains, locus YKR091W, strain srl3, stronger effect = lower value 1.11 [resistant] | S. cerevisiae deletion strains, locus YLL001W, strain dnm1, stronger effect = lower value 1.18 [resistant] | S. cerevisiae deletion strains, locus YLR357W, strain rsc2, stronger effect = lower value 1.45 [resistant]
